Screens deposited in PubChem BioAssay by several laboratories.
697 NFkB inh = lowers PMA/ionomycin-induced NF-kB signal in 697 B cells | inhibition, % at 4 µM | AID 435022 | 697 B-cell NF-kB luciferase reporter, 16 h | 330,000 tested, 0.33% active; in the data active = inhibition above about 35%
Jurkat NFkB inh = lowers PMA/ionomycin-induced NF-kB signal in Jurkat cells. 330,000 tested, 0.53% active. PMA/ionomycin-induced NF-kB luciferase reporter, luminescence. inhibition, % at 4 µM; in the data active = inhibition above about 50%
Beta cell apopt = beta cell apoptosis inhibition; AID 435005; protection from apoptosis, % (concentration not given with the values); INS-1E cytokine-induced death, ATP luminescence, 48 h; percent of positive-control rescue, neutral wells zero; 300,000 tested, 0.8% active;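 active = Every replicate reaches about 75%, or at least half do and their mean reaches it too, limit read from the data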;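 note: higher means more ATP so stronger rescue from cytokine killing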
Gli-Sufu antag = Gli-Sufu pathway antagonism. Sufu-KO-LIGHT fibroblasts, Gli luciferase reporter luminescence. inhibition, % at 5 µM. 340,000 tested, 0.74% active;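 active = inhibition above about 55%, limit read from the data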
Mdm2-MdmX inh = disrupts the human Mdm2-MdmX interaction; O15151+Q00987; SaOS-2 split-luciferase Mdm2/MdmX complementation, luminescence; inhibition, % at 8 µM; 330,000 tested, 3% active; AID 485346;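 active = inhibition of at least 50% at 8 µM in the primary screen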
Mdm2 MdmX conf = human Mdm2/MdmX binding inhibition, confirmed; inhibition, % at 8 µM; shares compounds with Mdm2-MdmX inh; AID 489028; 10,000 tested, 55% active; luminescent assay; in the data active = inhibition above about 40%
Full FLuc ctr = inhibits full-length luciferase, flagging false Mdm2/MdmX hits; shares compounds with Mdm2-MdmX inh; SaOS-2 full-length luciferase counterscreen, luminescence; inhibition, % at 8 µM; 6,200 tested, 77% active;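 active = mean inhibition at 8 µM reaching about 37%, which flags the compound as non-specific, limit read from the data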;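 note: p53-null SaOS-2 cells with luciferase driven by a doxycycline-inducible promoter; compound on cells about two nights before reading with doxycycline added after day one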
Hits are given with their value. Most compounds without a hit are left out; they make up all but 4% or so of the library.

What do the screens show for `COc1ccc(C2C(C#N)=C(N)Oc3c2c(=O)oc2ccccc32)cc1Cn1cc([N+](=O)[O-])cn1` (configuration not stated)?
697 NFkB inh: inactive; Jurkat NFkB inh: inactive; Beta cell apopt: inactive; Gli-Sufu antag: inactive; Mdm2-MdmX inh: inactive

What do the screens show for `Ic1ccccc1CN[C@@H]1C2CCN(CC2)[C@@H]1C(c1ccccc1)c1ccccc1`?
697 NFkB inh: inactive; Jurkat NFkB inh: inactive; Gli-Sufu antag: inactive; Mdm2-MdmX inh: 94.4; Mdm2 MdmX conf: 42.0; Full FLuc ctr: 65.8

Results for CC(Cc1ccccc1)NC(=O)/C=C/C(=O)O (configuration not stated) ?
697 NFkB inh: inactive; Jurkat NFkB inh: inactive; Beta cell apopt: inactive; Gli-Sufu antag: inactive; Mdm2-MdmX inh: inactive

How did O=C1NC(=O)N(c2ccccc2)C(=O)/C1=C\C=C\c1ccccc1 do in these assays?
697 NFkB inh: inactive; Jurkat NFkB inh: inactive; Beta cell apopt: inactive; Gli-Sufu antag: inactive; Mdm2-MdmX inh: 77.7; Mdm2 MdmX conf: inactive

Results for CC1C=CCCC12C(=O)NC(=O)NC2=O (configuration not stated) ?
Gli-Sufu antag: inactive

What do the screens show for `COCCNC(=O)c1ccc(N2CC3CC(C2)c2cccc(=O)n2C3)c([N+](=O)[O-])c1` (configuration not stated)?
697 NFkB inh: inactive; Jurkat NFkB inh: inactive; Beta cell apopt: inactive; Gli-Sufu antag: inactive; Mdm2-MdmX inh: inactive

How did N#Cc1ccccc1OCC(=O)N1CCN(CC(=O)Nc2ccc(F)cc2)CC1 do in these assays?
697 NFkB inh: inactive; Jurkat NFkB inh: inactive; Gli-Sufu antag: inactive; Mdm2-MdmX inh: inactive

How did COC(=O)[C@@H]1[C@@H](C(=O)OC)C2(c3ccccc3-c3ccccc32)N(c2ccc(Cl)cc2)N1C#N do in these assays?
697 NFkB inh: inactive; Jurkat NFkB inh: inactive; Beta cell apopt: inactive; Gli-Sufu antag: inactive; Mdm2-MdmX inh: 100.6; Mdm2 MdmX conf: inactive

Results for NC(=O)c1ccc(N)nc1 ?
Gli-Sufu antag: inactive

What do the screens show for `CCN1CCN(c2ncnc3ccc(Br)cc23)CC1`?
697 NFkB inh: inactive; Jurkat NFkB inh: inactive; Beta cell apopt: inactive; Gli-Sufu antag: inactive; Mdm2-MdmX inh: 61.8; Mdm2 MdmX conf: 62.1; Full FLuc ctr: 41.8

How did O=C(c1cc(C(=O)NCc2ccccc2)c(=O)n(Cc2ccccc2)c1)c1cc(Cl)ccc1O do in these assays?
697 NFkB inh: inactive; Jurkat NFkB inh: inactive; Beta cell apopt: inactive; Gli-Sufu antag: inactive; Mdm2-MdmX inh: 55.8; Mdm2 MdmX conf: inactive

What do the screens show for `Cc1cc(C)cc(N2C(=O)NC(=O)/C(=C\C=C\c3ccco3)C2=O)c1`?
Beta cell apopt: inactive; Gli-Sufu antag: inactive

What do the screens show for `CN1CCc2cc3c(c4c2C1Cc1ccccc1-4)OCO3` (configuration not stated)?
697 NFkB inh: inactive; Jurkat NFkB inh: inactive; Beta cell apopt: 88.2; Gli-Sufu antag: inactive; Mdm2-MdmX inh: 58.8; Mdm2 MdmX conf: 51.6; Full FLuc ctr: 60.8

Results for COC(=O)C1=C(c2cccc(C#N)c2)C[C@@H]2CC[C@H]1N2C(=O)N1CCCC1 ?
697 NFkB inh: inactive; Jurkat NFkB inh: inactive; Beta cell apopt: inactive; Gli-Sufu antag: inactive; Mdm2-MdmX inh: inactive

What do the screens show for `COC(=O)C1=C(c2ccc(-c3ccccc3)c(F)c2)C[C@@H]2CC[C@H]1N2C(=O)NCc1ccco1`?
697 NFkB inh: inactive; Jurkat NFkB inh: inactive; Beta cell apopt: inactive; Gli-Sufu antag: inactive; Mdm2-MdmX inh: inactive

How did O=C(CSC1c2ccccc2-c2ccccc21)N/N=C/c1ccccc1O do in these assays?
697 NFkB inh: inactive; Jurkat NFkB inh: inactive; Beta cell apopt: 86.8; Gli-Sufu antag: inactive; Mdm2-MdmX inh: 82.4; Mdm2 MdmX conf: 75.8; Full FLuc ctr: inactive

What do the screens show for `COc1ccc(C2=CC(c3ccc(OC)c(OC)c3)c3c(c4ccccc4oc3=O)O2)cc1OC` (configuration not stated)?
697 NFkB inh: inactive; Jurkat NFkB inh: inactive; Beta cell apopt: inactive; Gli-Sufu antag: inactive; Mdm2-MdmX inh: 54.8; Mdm2 MdmX conf: 65.2; Full FLuc ctr: 66.1

How did Cc1ccc(N2C(=O)NC(=O)/C(=C/C=C/c3ccco3)C2=O)cc1 do in these assays?
697 NFkB inh: inactive; Jurkat NFkB inh: inactive; Beta cell apopt: inactive; Gli-Sufu antag: inactive; Mdm2-MdmX inh: 53.7; Mdm2 MdmX conf: inactive
